# According to PubChem BioAssay (Tox21):
# Records with an inconclusive call do not appear. Where a call stands in place of a potency, no number is given. Active and inactive are the calls of the source. The call rests on the fitted dose curve; in most records, active means well fitted cell-killing curve with a large enough effect in the repeat runs; inconclusive means weak or mixed curves, or effect the other way; inactive means flat fitted curve, though single readings scatter.
# Assays:
# [1] = cAMP Responsive Elements (CRE) small molecule antagonists, cell-based qHTS assay: qHTS cell viability counter screen (AID 2060913); details: CRE-bla HEK293T viability, CellTiter-Glo luminescence, 5 h; series mostly up to 92.4 µM; further: nearly all actives have a fitted effect of over 40% in size
# Method in brief: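 Steps: cells plated and held 18 hrs at 37 C/5% CO2; compounds and NKH477 (0.25 uM final) added; 3 hrs incubation; reporter substrate read; CellTiter-Glo added to measure cytotoxicity by luminescence.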
# [2] = cAMP Responsive Elements (CRE) small molecule agonists, cell-based qHTS assay: qHTS cell viability counter screen (AID 2060914); details: CRE-bla HEK293T viability, CellTiter-Glo luminescence, 5 h; series mostly up to 92.4 µM;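 further: viability read after 3 h of compound exposure; nearly all actives have a fitted effect of over 50% in size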
# Method in brief: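 Cells are seeded and incubated 18 h, treated with compounds in DMSO for 3 h, read for the bla reporter, then given CellTiter-Glo; luminescence is measured after 30 min at room temperature.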
# Potency means the concentration at half of the fitted maximal effect.
SMILES,Potency [1],Potency [2],"viability change, negative = cytotoxic [1]","activity change, negative = cytotoxicity [2]"
Cc1cc(Cl)ccc1OCCCC(=O)O,inactive,inactive,,
O=[N+]([O-])c1ccc2ccc3cccc4ccc1c2c34,inactive,inactive,,
CC1NCCOC1c1ccccc1 (stereo not given),inactive,inactive,,
S=C=NCCc1ccccc1,inactive,inactive,,
C=C(C)CN(CC)c1c([N+](=O)[O-])cc(C(F)(F)F)cc1[N+](=O)[O-],inactive,inactive,,
Oc1c(Cl)c(Cl)cc(Cl)c1Cl,inactive,inactive,,
CCOC(=O)C1(c2ccccc2)CCN(CCc2ccc(N)cc2)CC1,inactive,inactive,,
COc1ccc(C(CN(C)C)C2(O)CCCCC2)cc1 (stereo not given),inactive,inactive,,
CC1=NNC(=O)N(/N=C/c2cccnc2)C1,inactive,inactive,,
CN1C(=O)C(O)N=C(c2ccccc2)c2cc(Cl)ccc21 (stereo not given),inactive,inactive,,
c1ccc(Nc2ccc3ccccc3c2)cc1,inactive,inactive,,
N#CN,inactive,inactive,,
ClCC1CO1 (stereo not given),inactive,inactive,,
Clc1c(Cl)c(Cl)c(Cl)c(Cl)c1Cl,,,2.46% [at 8.39 µM] (inactive),9.47% [at 8.39 µM] (inactive)
CC(=O)[O][Pb]([c]1ccccc1)([c]1ccccc1)[c]1ccccc1,18 µM (active),24.3 µM (active),,
Clc1ccc(C(c2ccc(Cl)cc2)C(Cl)Cl)cc1,inactive,62.1 µM (active),,
CCCCCCCCCCCC#N,inactive,inactive,,
C=C(Cl)Cl,inactive,inactive,,
Nc1ccc([As](=O)(O)O)cc1,inactive,inactive,,
CNC(=O)CSP(=S)(OC)OC,inactive,inactive,,
